# High-throughput results from PubChem.
# Many of the other results were omitted from the sample, so hits are more common in it than they were.
# Tgondii IFNg: blocks Toxoplasma gondii growth in the presence of IFN-gamma. Toxoplasma gondii growth in IFN-gamma-treated host cells; hits give low values. activity change, negative = inhibition, % (test concentration not listed). actives 3.8% (n = 69,000); in the data active means activity change below about -70%, passing the limit was not always enough;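 further: host cells are HeLa cells infected with Toxoplasma gondii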
# Numbers without * were called inactive; ! = a repeat was not active.
SMILES,Tgondii IFNg
COC(=O)CCC(=O)CN,2
CCn1ncc(C(=O)NCc2nccn2Cc2ccccc2)c1C,6
Cc1cc(-c2onc(C)c2C(=O)Oc2ccc(Cl)cc2)no1,-30
CN(C)C(=O)CNC(=O)c1cc(-c2cnc(N3CCOCC3)nc2)cn1CC1CC1,43
N[C@@H](CSCCCO)C(=O)O,7
Cn1cccc1C(=O)NC[C@H]1C[C@H]2CN(C(=O)c3ccco3)C[C@@H]2O1,-1
Cc1ccc(S(=O)(=O)N2CCC3(CCC(C(=O)N(C)C)O3)CC2)cc1 (stereo not drawn),-59
O=C(CSc1nnc(CNc2ccc(F)cc2)o1)N1CCc2ccccc2C1,-81*
O=C(NCc1ccco1)c1c(O)c2cccnc2n(-c2ccc(F)cc2)c1=O,-79*
CCc1nnc(SCC(=O)N2CCN(C)C3(CCN(C)CC3)C2)o1,-7
CCCCCCCCCCCC[N+](C)(C)CCOc1ccccc1,-20
Cc1cccc(N2CC3(CCN(C(=O)c4cnc5ccccc5c4)C3)CC2=O)c1 (stereo not drawn),-63
O=C(NCCCCc1ccccc1)c1ccccc1,-82*
CCNC(=O)NCC1CCCN(Cc2cnn3c(C)cc(C)nc23)C1 (stereo not drawn),-8
O=C(c1cccc(Cl)c1)N1CCc2c([nH]c3ccccc23)C1c1cccnc1 (stereo not drawn),-82*
CC(NC(=O)c1cc(-c2ccc(F)cc2)no1)c1nc2ccccc2n1C(C)C (stereo not drawn),-10
Fc1cccc(CNc2nc(-c3nnc(-c4ccc(Cl)cc4)o3)nc3ccccc23)c1,90
O=C(NCCc1csc(-c2ccc(F)cc2)n1)c1ccc(Br)cc1,-79*
CCC(=O)OCC(=O)[C@@]1(OC(=O)CC)[C@@H](C)C[C@H]2[C@@H]3CCC4=CC(=O)C=C[C@]4(C)[C@@]3(Cl)[C@@H](O)C[C@@]21C,-74*!
OCC1(O)CCCN(Cc2cnc(-c3cccc4ccccc34)nc2)CC1 (stereo not drawn),23
O=C(Cc1ccccc1)Nc1cccc(NC(=O)c2ccnnc2)c1,6
Cc1ccsc1C(=O)N1C[C@@H]2COC[C@@]2(COc2cccnc2)C1,-7
COc1ccc2c(O[C@H]3CC4C(=O)N(C)CCCC/C=C\[C@@H]5C[C@@]5(C(=O)NS(=O)(=O)C5CC5)NC(=O)[C@@H]4C3)cc(-c3nc(C(C)C)cs3)nc2c1C (stereo partly drawn),-74*
CCn1ncnc1CN1CCC(CNC(=O)c2cccc(C)c2)C1 (stereo not drawn),-40
CCCN(C(=O)CC1CCC(=O)N1)C1CCCC1 (stereo not drawn),47
SMILES,Tgondii IFNg
CCC(NC(=O)Cc1c(C)nc(C)[nH]c1=O)c1cccs1 (stereo not drawn),1
Fc1cccc(-c2ccc(C3[C@@H]4CN(Cc5cncnc5)C[C@H]3N4)cc2)c1 (stereo partly drawn),-2
COCCN1C(=O)CCc2cc(NS(=O)(=O)c3ccccc3Cl)ccc21,69
CCc1ccc(CNC(=O)Cn2ncc3c(N4CCOCC4)ncnc32)cc1,279
C[C@H]1CN([C@@H](C)CO)S(=O)(=O)c2ccc(Br)cc2O[C@H]1CN(C)C(=O)Nc1ccccc1F,97
Cc1ccc(C2OCC3(CO)COC(c4ccc(C)cc4)N23)cc1 (stereo not drawn),10
O=C(Nc1cccc(-n2cccn2)c1)C1CN(C(=O)Cc2ccc(F)cc2)C1,37
COc1cccc(S(=O)(=O)N2CC[C@@H]3[C@H](CO)Nc4ccc(C#Cc5cccnc5)cc4[C@@H]32)c1,10
CO[C@@H](CN(C)C(=O)Nc1ccc(Cl)cc1)[C@H](C)CN(Cc1ccccc1Cl)[C@@H](C)CO,101
CCCCCC#CC(=O)Nc1nc2cc(C)c(C)cc2[nH]1,84
COc1cc(OC)nc(/C=C/c2ccccc2)n1,-13
COc1ccc(-c2nc(-c3ccc(O)cc3)[nH]c2-c2ccc(OC)cc2)cc1,8
Nc1ncnc(SCc2c(Cl)cccc2Cl)n1,-81*
COc1cccc(-c2ccc3n(c2=O)C[C@H]2N[C@@H]3[C@@H](C(=O)N3CCCCC3)[C@@H]2CO)c1,1
Nc1nc2ccc(C(=O)N3CCOCC3)cc2s1,11
